High-throughput results as filed in PubChem BioAssay.
Shown are actives, neighbours in structure and some others; about 1.2% of the full set was active somewhere.
LRH-1 inv ag = inverse agonists of human LRH-1 (NR5A2); O00482; HEK293T StAR-luciferase reporter, LRH-1 transfected, 24 h; inhibition, % at 3.6 µM; 360,000 compounds, 0.13% hits;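 active = inhibition above the mean inhibition of all tested compounds plus 3 SD, cut at about 73% in these data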;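 also: 0% = DMSO wells and 100% = reporter-only cells lacking LRH-1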
NCOA1 inh = inhibitors of human steroid receptor coactivator 1 (SRC1) | HEK293 GAL4-SRC1 luciferase reporter, luminescence | inhibition, % at 3.6 µM | 360,000 compounds, 0.12% hits | AID 588354;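 active = inhibition above the campaign mean plus 3 SD, with each screening campaign given its own cutoff, cut at about 60% in these data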;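 also: 0% = DMSO treated cells and 100% = gossypol at 36 µM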
Gli-Sufu antag = Gli-Sufu pathway antagonism; Sufu-KO-LIGHT fibroblasts, Gli luciferase reporter luminescence; inhibition, % at 5 µM; 340,000 compounds, 0.74% hits;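 active = inhibition above about 55%, limit read from the data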;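 also: 0% = DMSO-treated cells and 100% = wells with medium but no cells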
NCOA3 inh = inhibits human SRC3 coactivator; 360,000 compounds, 0.17% hits; AID 588352; inhibition, % at 3.6 µM; HEK293 GAL4-SRC3 luciferase reporter, luminescence;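 active = inhibition above a per-campaign cutoff, the mean of all compounds plus 3 SD, cut at about 60% in these data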;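 also: 0% = DMSO-treated cells and 100% = gossypol-treated cells at 36 µM; higher means less SRC3-driven luciferase light from the GAL4 reporter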
COUP-TFII inh = inhibitors of human COUP-TFII (NR2F2); 370,000 compounds, 0.7% hits; HEK293T NGFI-A luciferase reporter, luminescence; inhibition, % at 8.6 µM; AID 686940;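 active = inhibition above a per-plate cutoff, mean inhibition of test wells between control levels plus 3 SD, cut at about 38% in these data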;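 also: cells cotransfected with COUP-TFII expression vector driving the NGFI-A reporter; 0% = median of COUP-TF2 test wells and 100% = reporter-only cells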
NCOA2 inhibitor = inhibits human steroid receptor coactivator 2; inhibition, % at 9 µM; HEK293 GAL4-SRC2 luciferase reporter, luminescence; Q15596; 370,000 compounds, 0.17% hits;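 active = inhibition above the mean inhibition of all tested compounds plus 3 SD, set per campaign, cut at about 52% in these data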;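 also: 0% = DMSO treated cells and 100% = cells given Gossypol at 36 µM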
Target sequence (Q15596 whole entry, looked up, the tested form may be a part): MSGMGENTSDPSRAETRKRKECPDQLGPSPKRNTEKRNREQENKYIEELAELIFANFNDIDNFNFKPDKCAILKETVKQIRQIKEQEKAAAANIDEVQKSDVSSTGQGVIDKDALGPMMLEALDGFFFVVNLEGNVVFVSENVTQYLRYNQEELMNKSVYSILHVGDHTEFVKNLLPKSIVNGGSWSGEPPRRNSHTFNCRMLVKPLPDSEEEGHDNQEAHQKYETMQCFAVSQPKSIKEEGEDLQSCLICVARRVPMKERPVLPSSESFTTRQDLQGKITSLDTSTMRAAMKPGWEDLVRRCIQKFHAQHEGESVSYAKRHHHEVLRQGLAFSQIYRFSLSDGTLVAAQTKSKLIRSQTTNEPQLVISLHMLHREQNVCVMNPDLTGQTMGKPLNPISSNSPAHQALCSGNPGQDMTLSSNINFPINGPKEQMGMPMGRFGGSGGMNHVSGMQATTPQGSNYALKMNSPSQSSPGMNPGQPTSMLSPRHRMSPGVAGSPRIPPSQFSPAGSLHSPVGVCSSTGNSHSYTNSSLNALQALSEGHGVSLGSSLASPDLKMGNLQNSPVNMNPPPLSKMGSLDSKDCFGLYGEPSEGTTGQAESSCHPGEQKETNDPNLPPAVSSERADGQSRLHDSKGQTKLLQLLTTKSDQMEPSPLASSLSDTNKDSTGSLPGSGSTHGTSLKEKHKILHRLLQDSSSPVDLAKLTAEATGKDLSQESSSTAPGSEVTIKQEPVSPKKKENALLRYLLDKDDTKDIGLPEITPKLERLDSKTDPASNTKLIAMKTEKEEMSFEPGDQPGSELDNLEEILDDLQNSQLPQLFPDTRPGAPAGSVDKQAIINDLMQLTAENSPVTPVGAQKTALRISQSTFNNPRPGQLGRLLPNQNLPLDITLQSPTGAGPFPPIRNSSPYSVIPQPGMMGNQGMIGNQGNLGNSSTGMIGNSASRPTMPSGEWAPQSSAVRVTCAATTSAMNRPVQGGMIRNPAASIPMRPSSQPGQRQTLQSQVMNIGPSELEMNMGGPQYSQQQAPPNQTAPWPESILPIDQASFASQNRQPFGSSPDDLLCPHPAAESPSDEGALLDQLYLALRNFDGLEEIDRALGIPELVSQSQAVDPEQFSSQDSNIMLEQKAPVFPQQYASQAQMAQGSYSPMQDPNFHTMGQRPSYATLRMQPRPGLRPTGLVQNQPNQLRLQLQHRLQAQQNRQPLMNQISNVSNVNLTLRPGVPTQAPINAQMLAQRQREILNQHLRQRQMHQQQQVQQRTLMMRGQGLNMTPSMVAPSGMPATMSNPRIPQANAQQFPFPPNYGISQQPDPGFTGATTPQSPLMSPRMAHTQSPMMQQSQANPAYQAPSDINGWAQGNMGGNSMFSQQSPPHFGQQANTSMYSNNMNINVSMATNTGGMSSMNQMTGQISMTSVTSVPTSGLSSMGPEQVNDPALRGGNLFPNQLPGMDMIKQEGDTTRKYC
Gli antag conf = Gli-SUFU antagonism confirmation, single concentration. Sufu-KO-LIGHT cells, Gli luciferase reporter, luminescence. inhibition, % at 5 µM. shares compounds with Gli-Sufu antag. 2,500 compounds, 40% hits;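 active = mean inhibition at 5 µM reaching about 45%, limit read from the data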;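 also: plate controls were DMSO-treated cells for no effect and wells lacking cells for full effect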
SufuKO cytotox = counter-screen for Gli-SUFU antagonists: cytotoxicity; shares compounds with Gli-Sufu antag; AID 651994; cytotoxicity, % at 5 µM; Sufu-KO-LIGHT cells cytotoxicity, ATP luminescence; 2,500 compounds, 32% hits;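 active = mean cytotoxicity at 5 µM above about 25%, limit read from the data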;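 also: cells exposed to compound overnight for roughly 16 to 18 hours; plate controls were DMSO wells with cells for no effect and medium without cells for full effect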
Wnt3a cs = inhibits Wnt3a reporter, counter-screen for Gli-SUFU antagonists. shares compounds with Gli-Sufu antag. Wnt-LIGHT cells, Wnt3a-driven luciferase reporter, luminescence. inhibition, % at 6.25 µM. 2,500 compounds, 20% hits. AID 651995;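 active = mean inhibition above about 25%, limit read from the data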
Active calls of the source: *; nt = no result given.

SMILES	LRH-1 inv ag	NCOA1 inh	Gli-Sufu antag	NCOA3 inh	COUP-TFII inh	NCOA2 inhibitor	Gli antag conf	SufuKO cytotox	Wnt3a cs
COC(=O)c1ccc(-c2ccc(OC)c([C@H]3[C@H]4C=CC[C@@H](C)[C@@H]4C(=O)N3Cc3ccccc3)c2)cc1	15.6	6.9	53.9	-8.9	10.7	-17.2	50.2*	37.6*	-2.1
COc1ccc(N2C(=O)c3[nH]nc(-c4ccccc4)c3C2c2cccc(C(F)(F)F)c2)cc1 (stereo not drawn)	nt	nt	nt	nt	9.9	12.3	nt	nt	nt
FC(F)(F)c1ccc(N2CCN(c3cc(-c4ccccc4)nc4ncnn34)CC2)nc1	4.8	-0.4	57.2*	10.2	12.5	15.0	49.3*	9.8	-64.0
Cc1ccc2[nH]c3c(N4CCN(Cc5ccccc5)CC4)ncnc3c2c1	-1.9	-55.6	53.4	7.3	30.8	18.6	53.4*	37.3*	-5.2
CC(=O)c1ccc(N2CCN(c3ccc(C(F)(F)F)cn3)CC2)cc1	-18.2	-15.3	52.3	18.9	5.1	7.9	51.9*	11.3	-58.5
O=C(NCc1ccccn1)c1ccc(Cn2cc(C(F)(F)F)ccc2=O)cc1	-7.4	-16.1	61.8*	1.2	18.8	-9.7	9.7	2.7	-15.2
CCCCOC(=O)C1=C(C)NC(=O)NC1c1cccc([N+](=O)[O-])c1 (stereo not drawn)	-3.0	5.8	45.8	-0.3	10.9	4.9	nt	nt	nt
CCOc1ccc(/C=C2\CCC(C3CCCC3)C2=O)cc1OC (stereo not drawn)	-4.6	-47.1	1.9	-6.0	12.5	-22.7	nt	nt	nt
COC(=O)c1ccc(-c2cccc(CN3CCN(c4ncc(Cc5ccccc5)cn4)CC3)c2)cc1	nt	nt	nt	nt	7.4	-17.8	nt	nt	nt
C=CCN=C1NC(c2cccc(Cl)c2)C(C(=O)OC)=C(C)N1C (stereo not drawn)	nt	nt	nt	nt	-6.1	8.1	nt	nt	nt
COc1ccc(OC)c2[nH]c(C(=O)N/N=C/c3ccccc3O)cc12	21.3	9.7	58.7*	33.6	-1.2	31.9	nt	nt	nt
CCc1ccc(-c2cc(C)no2)cc1S(=O)(=O)NCCCN1CCN(c2ccccc2)CC1	2.5	-6.6	50.3	-29.8	28.6	29.6	18.3	28.8*	-55.3
COC(=O)c1c(-c2ccc(OC)cc2)c2c(c3c4cc(OC)ccc4n(C(=O)c4ccccc4)c13)C(=O)N(C)C2	nt	nt	nt	nt	9.0	12.1	nt	nt	nt
O=C(Nc1nc(-c2cc3ccccc3o2)cs1)c1ccc(S(=O)(=O)N2CCCC2)cc1	13.2	11.7	50.3	5.5	4.6	10.4	58.6*	29.6*	-10.8
CCOc1ccc(-c2cc(C(=O)NCCOC)[nH]n2)c(C)c1	-20.5	-24.4	nt	-17.4	14.6	-22.9	nt	nt	nt
COC(=O)c1c(NC(=O)c2ccccc2N(C)S(=O)(=O)c2ccccc2)sc2c1CCCC2	4.2	-13.7	6.3	-16.9	-7.2	-7.6	nt	nt	nt
O=C(N/N=C(\c1ccccc1)c1ccccn1)c1cccc([N+](=O)[O-])c1	16.8	7.2	91.3*	15.8	nt	nt	nt	nt	nt
COc1ccc(C2CC(C(F)(F)F)n3nc(CO)c(Cl)c3N2)cc1OC (stereo not drawn)	15.4	8.4	92.0*	1.1	-15.0	-1.3	15.7	16.3	6.3
CC(C)NCC(O)COC1CCC(C(C)(C)C)CC1 (stereo not drawn)	12.1	18.6	69.8*	27.3	4.7	-9.8	15.3	5.7	-26.5
Cc1ccc(N2CC(O)(c3cccs3)[N+]3=C2CCCC3)cc1 (stereo not drawn)	-10.5	-0.2	33.1	21.6	4.6	15.0	nt	nt	nt
COc1cc(-c2c(-c3cc(OC)c(OC)c(OC)c3)noc2C)ccc1F	nt	nt	50.9	nt	-97.2	23.8	66.8*	65.4*	-0.4
COC(=O)[C@]12C[C@H](CC(=O)NCCCCc3ccccc3)C(=O)N(Cc3ccc4c(c3)OCO4)C1=C[C@H](COCc1ccccc1)O[C@@H]2C	nt	nt	nt	nt	-19.2	9.7	nt	nt	nt
CCC(CC)COC(=O)C1=C(C)NC(=O)NC1c1cccc([N+](=O)[O-])c1 (stereo not drawn)	1.7	5.0	62.0*	-9.9	13.6	2.6	25.4	2.7	-25.4
Clc1ccccc1OCCCn1ccnc1	-3.0	-26.0	-11.8	-18.3	6.2	16.3	nt	nt	nt
COc1cccc(Cn2c(NCC(C)C)nc3c2c(=O)n(C)c(=O)n3C)c1	12.1	-28.4	26.7	10.5	3.0	-4.9	nt	nt	nt
SMILES	LRH-1 inv ag	NCOA1 inh	Gli-Sufu antag	NCOA3 inh	COUP-TFII inh	NCOA2 inhibitor	Gli antag conf	SufuKO cytotox	Wnt3a cs
CCCCS(=O)(=O)N1C2=NC(C(=O)OCC)=C(C(=O)OCC)C3N(Cc4ccc(C#N)cc4)c4ccccc4[C@]23C[C@H]1C(=O)OC (stereo partly drawn)	nt	nt	nt	nt	-15.5	26.2	nt	nt	nt
O=C(Cc1cn(Cc2ccccc2)c2ccccc12)Nc1ccc(Oc2cccnc2)cc1	nt	nt	nt	nt	0.3	10.5	nt	nt	nt
Nc1ncnc2c1ncn2C1O[C@H](CO)[C@@H](O)[C@@H]1O (stereo partly drawn)	2.9	-5.4	-3.3	-4.7	2.2	-7.3	nt	nt	nt
CN(CCO)c1cccc2c1S(=O)(=O)N(Cc1cn(Cc3cccc(C(F)(F)F)c3)nn1)Cc1ccccc1O2	nt	nt	nt	nt	-4.5	-43.5	nt	nt	nt
CN(C)C(=O)c1ccc(NC(=O)c2cccc(S(=O)(=O)N3CCN(Cc4ccccc4)CC3)c2)cc1	1.6	-14.7	6.6	11.8	9.8	5.1	nt	nt	nt
CCc1[nH]c(=O)c(C#N)c2c1CCCC2	1.7	-12.0	51.4	-5.4	-5.2	-16.5	17.3	4.5	3.4
Cc1[nH]c2ccccc2c1SCc1nnc(SCc2ccc(Cl)cc2)n1C	-0.9	6.8	50.7	30.6	10.7	21.7	23.9	3.5	43.0*
C[C@@H]1COc2cccc(N3CCCC3)c2S(=O)(=O)N1	nt	nt	nt	nt	0.0	-1.5	nt	nt	nt
CC(=O)Nc1ccc(S(=O)(=O)N2C3CCCC2CC(NC(=O)C2CCCCC2)C3)cc1 (stereo not drawn)	8.2	-11.4	94.8*	3.7	7.5	-35.3	14.6	4.2	-37.8
CCC(C)(C)NC(=O)C(c1ccccc1Cl)N(C(=O)CCC(=O)Nc1cc(C)on1)c1ccc(NC(C)=O)cc1 (stereo not drawn)	-2.0	-39.4	54.1	-13.9	7.3	-14.7	9.8	28.3*	-19.1
O=C(Nc1cccc(NC(=O)c2ccco2)c1)c1ccccc1	11.0	10.7	52.2	-6.8	9.9	-15.5	15.7	7.0	17.9
N#Cc1ccc(S(=O)(=O)N2CCCc3nc(-c4ccc(Br)cc4)ccc32)cc1	nt	nt	nt	nt	-11.2	-5.0	nt	nt	nt
O=C1COc2ccc(-c3csc(=Nc4ccc(OC(F)F)cc4)n3CC3CCCO3)cc2N1 (stereo not drawn)	21.9	2.0	0.6	15.2	5.8	20.5	nt	nt	nt
Cc1cccc(Cl)c1NC(=O)N1CCN(c2ccnc3cc(Cl)ccc23)CC1	0.2	18.9	20.5	25.2	0.9	-8.9	nt	nt	nt
C=Cc1ccc(Cn2c(C)c(C(=O)NCc3ccc(Cl)c(Cl)c3)sc2=O)cc1	-4.7	-0.6	nt	-8.5	-10.1	-54.0	nt	nt	nt
